Calls of active or inactive are those of the source.
Tests used:
[1] = test system: Plasmodium falciparum Sir2 (PF13_0152, Sir2A); assay: Plasmodium falciparum Sir2A binding compounds – biochemical, small-molecule microarray, 635 nm fluorescence, primary screen (AID 1098); details: fluorescence 635 nm, higher = more signal;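 further: score merges spot fluorescence intensity with its signal-to-noise ratio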
[2] = probe aDKK1 binding to arrayed compounds – biochemical, biotinylated probe, 635/667 nm fluorescence, primary screen (AID 1099); details: small-molecule microarray, higher = more signal;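 further: score merges 667nm spot fluorescence with signal to noise across triplicate slides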
[3] = probe aCHRDL2 binding to arrayed compounds – biochemical, biotinylated probe, 635/667 nm fluorescence, primary screen (AID 1100); details: small-molecule microarray, higher = more signal
[4] = change in splice reporter luminescence, either direction, cell-based, HEK293, spliceosome inhibition project, primary screen (AID 1101); details: HEK293 splicing luciferase reporter, 24 h, higher = more signal, called active from +8 up or from −8 down;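 further: HEK293 cells carrying a splicing-competent luciferase reporter gene; test concentration not given here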
[5] = target: Fibroblast growth factor 10 (Homo sapiens) (UniProt O15520); assay: compounds binding fibroblast growth factor 10 – biochemical, small-molecule microarray, 635 nm fluorescence, primary screen (AID 1102); details: FGF10 binding, fluorescence 635 nm, higher = more signal
Fibroblast growth factor 10 (Homo sapiens), sequence (O15520 whole entry, looked up): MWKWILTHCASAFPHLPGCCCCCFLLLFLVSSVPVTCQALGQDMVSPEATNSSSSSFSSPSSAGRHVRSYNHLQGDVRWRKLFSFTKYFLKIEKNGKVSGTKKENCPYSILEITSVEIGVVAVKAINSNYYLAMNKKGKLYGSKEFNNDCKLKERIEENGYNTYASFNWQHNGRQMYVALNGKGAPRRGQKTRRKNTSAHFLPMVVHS

[6] = test system: glycogen synthase kinase-3 (GSK3A per assay name; protocol says GSK3B); assay: compounds binding glycogen synthase kinase-3 – biochemical, small-molecule microarray, 635 nm fluorescence, GSK3A, primary screen (AID 1103); details: fluorescence 635 nm, higher = more signal; further: the record names both GSK3A and GSK3B
[7] = target: Epidermal growth factor receptor (Homo sapiens) (UniProt P00533); assay: compounds binding epidermal growth factor receptor – biochemical, small-molecule microarray, 635 nm fluorescence, primary screen (AID 1104); details: EGFR binding, higher = more signal;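 further: score merges 667 nm emission intensity with spot signal to noise over triplicate slides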
Epidermal growth factor receptor (Homo sapiens), sequence (P00533 whole entry, looked up): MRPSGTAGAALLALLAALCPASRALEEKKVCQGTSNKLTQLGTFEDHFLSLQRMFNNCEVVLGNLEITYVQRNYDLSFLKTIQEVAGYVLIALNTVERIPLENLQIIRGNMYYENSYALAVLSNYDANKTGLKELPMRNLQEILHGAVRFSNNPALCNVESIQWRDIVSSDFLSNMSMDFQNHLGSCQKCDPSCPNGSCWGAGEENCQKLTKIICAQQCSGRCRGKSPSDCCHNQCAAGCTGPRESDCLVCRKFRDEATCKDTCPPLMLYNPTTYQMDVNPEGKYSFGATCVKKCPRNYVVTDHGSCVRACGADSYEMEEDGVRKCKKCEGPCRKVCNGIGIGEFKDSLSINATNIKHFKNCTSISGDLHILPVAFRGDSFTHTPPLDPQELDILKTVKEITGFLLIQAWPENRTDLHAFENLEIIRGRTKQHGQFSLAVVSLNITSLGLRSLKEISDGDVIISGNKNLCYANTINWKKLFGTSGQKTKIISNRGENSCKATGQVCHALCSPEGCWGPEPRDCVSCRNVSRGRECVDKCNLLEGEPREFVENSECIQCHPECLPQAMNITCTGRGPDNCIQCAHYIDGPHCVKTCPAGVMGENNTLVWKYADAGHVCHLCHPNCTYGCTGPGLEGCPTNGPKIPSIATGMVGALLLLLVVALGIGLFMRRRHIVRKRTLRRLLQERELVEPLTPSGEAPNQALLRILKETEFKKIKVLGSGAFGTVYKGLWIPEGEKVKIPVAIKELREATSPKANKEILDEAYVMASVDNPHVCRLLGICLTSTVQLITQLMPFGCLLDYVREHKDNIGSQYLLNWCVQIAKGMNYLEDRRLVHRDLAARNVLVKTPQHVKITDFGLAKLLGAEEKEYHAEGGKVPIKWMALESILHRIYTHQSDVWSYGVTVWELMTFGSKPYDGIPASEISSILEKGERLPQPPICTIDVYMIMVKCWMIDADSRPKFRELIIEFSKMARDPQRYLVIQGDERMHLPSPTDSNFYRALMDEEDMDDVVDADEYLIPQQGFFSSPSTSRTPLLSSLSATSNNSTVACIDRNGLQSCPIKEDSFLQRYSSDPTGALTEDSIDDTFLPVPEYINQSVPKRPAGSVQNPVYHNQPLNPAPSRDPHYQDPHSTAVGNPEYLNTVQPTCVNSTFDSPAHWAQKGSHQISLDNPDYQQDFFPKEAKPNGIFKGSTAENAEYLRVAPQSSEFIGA

[8] = target: Follistatin-related protein 3 (Homo sapiens) (UniProt O95633); assay: compounds binding follistatin-related protein 3 – biochemical, small-molecule microarray, 635 nm fluorescence, primary screen (AID 1105); details: FSTL3 binding, higher = more signal;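 further: score merges emission near 667 nm and signal to noise per printed spot across three slides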
Follistatin-related protein 3 (Homo sapiens), sequence (O95633 whole entry, looked up): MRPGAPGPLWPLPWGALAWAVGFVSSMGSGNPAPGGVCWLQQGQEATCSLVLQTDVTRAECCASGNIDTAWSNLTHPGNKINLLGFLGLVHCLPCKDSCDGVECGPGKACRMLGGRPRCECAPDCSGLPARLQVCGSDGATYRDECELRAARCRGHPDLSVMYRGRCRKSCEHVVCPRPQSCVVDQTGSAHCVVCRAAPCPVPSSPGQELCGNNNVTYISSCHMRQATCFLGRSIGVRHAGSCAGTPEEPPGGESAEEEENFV

[9] = target: Dickkopf-related protein 1 (Homo sapiens) (UniProt O94907); assay: small molecules binding DKK1 protein – biochemical, small-molecule microarray, 635 nm fluorescence scan, primary screen (AID 1106); details: higher = more signal;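 further: score merges emission near 667 nm with signal to noise over three replicate slides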
Dickkopf-related protein 1 (Homo sapiens), sequence (O94907 whole entry, looked up): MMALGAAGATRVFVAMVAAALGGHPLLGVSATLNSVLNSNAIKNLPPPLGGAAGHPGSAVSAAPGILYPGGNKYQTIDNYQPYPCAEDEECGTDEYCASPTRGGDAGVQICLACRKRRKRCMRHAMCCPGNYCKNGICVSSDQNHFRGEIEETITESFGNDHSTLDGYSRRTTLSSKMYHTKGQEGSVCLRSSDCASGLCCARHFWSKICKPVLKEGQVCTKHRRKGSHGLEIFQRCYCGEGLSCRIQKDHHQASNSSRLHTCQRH

[10] = test system: Inhibin beta A chain (activin A); assay: small molecules binding activin A – biochemical, small-molecule microarray, 635 nm fluorescence scan, primary screen (AID 1107); details: INHBA, higher = more signal;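 further: mouse activin A protein probed at 4.33 µg/mL on printed slides; score merges bound-protein fluorescence near 667 nm with spot signal-to-noise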
[11] = test system: Human papillomavirus type 1a protein E7 (residues 44-93); assay: small molecules binding HPV E7 44-93 – biochemical, small-molecule microarray, residues 44-93, 635 nm fluorescence, primary screen (AID 1108); details: fluorescence 635 nm, higher = more signal;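 further: E7 fragment applied at 1 µg/mL in TBST for 1 h at 4 C; score combines spot fluorescence with its signal to noise ratio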
[12] = hepatitis C replication reporter changes, two-sided – Huh7 cells, luciferase reporter, HCV replication inhibitor project, primary screen (AID 1109); details: Huh7 HCV replicon luciferase reporter, 48 h; higher = more signal;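 further: huh7 hepatoma cells harbouring a luciferase neomycin HCV replicon reporter; luciferase luminescence as measure of HCV replicon replication; test concentration not given here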
[13] = target: Left-right determination factor 2 (Homo sapiens) (UniProt O00292); assay: small molecules binding LEFTY2 protein – biochemical, small-molecule microarray, 635 nm fluorescence scan, primary screen (AID 1110); details: higher = more signal
Left-right determination factor 2 (Homo sapiens), sequence (O00292 whole entry, looked up): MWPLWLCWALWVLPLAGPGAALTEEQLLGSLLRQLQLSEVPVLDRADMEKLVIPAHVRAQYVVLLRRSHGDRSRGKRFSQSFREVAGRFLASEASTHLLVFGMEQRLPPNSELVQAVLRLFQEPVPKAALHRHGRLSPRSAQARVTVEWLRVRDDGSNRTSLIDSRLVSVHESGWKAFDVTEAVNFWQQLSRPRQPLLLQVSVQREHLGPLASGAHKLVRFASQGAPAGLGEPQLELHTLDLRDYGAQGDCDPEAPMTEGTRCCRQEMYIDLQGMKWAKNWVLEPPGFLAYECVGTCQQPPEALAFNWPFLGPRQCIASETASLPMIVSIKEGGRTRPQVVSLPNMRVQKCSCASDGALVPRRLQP

[14] = target: Calmodulin-1 (Homo sapiens) (UniProt P0DP23); assay: small molecules binding calmodulin-1 with EGTA – biochemical, small-molecule microarray, Cy5-labelled CALM1, profiling panel (AID 1111); details: Cy5-CALM1 binding fluorescence, higher = more signal;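 further: labelled calmodulin applied in Tris saline Tween buffer holding calcium plus EGTA and DTT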
[15] = target: Calmodulin-1 (Homo sapiens) (UniProt P0DP23); assay: small molecules binding Ca-loaded calmodulin-1 – biochemical, small-molecule microarray, Cy5-labelled CALM1, plus calcium, artefact control for SMM control-protein annotation, profiling panel (AID 1112); details: Cy5-CALM1 binding fluorescence, higher = more signal;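 further: score merges spot fluorescence with signal to noise from triplicate slides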
[16] = probe aWnt5a binding to arrayed compounds – biochemical, biotinylated probe, 635/667 nm fluorescence, primary screen (AID 1113); details: small-molecule microarray, higher = more signal;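 further: score merges 667 nm fluorescence intensity with signal-to-noise per printed feature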
[17] = probe aShh binding to arrayed compounds – biochemical, biotinylated probe, 635/667 nm fluorescence, primary screen (AID 1114); details: small-molecule microarray, higher = more signal;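 further: probe is biotin-labelled aShh protein from a stem cell growth factor screen; measures binding of labelled protein to compounds printed on the slide; score merges feature fluorescence at 667 nm with signal-to-noise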
[18] = probe aNog binding to arrayed compounds – biochemical, biotinylated probe, 635/667 nm fluorescence, primary screen (AID 1115); details: small-molecule microarray, higher = more signal;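 further: probe is biotinylated aNog protein used at 0.15 µg/mL for 1 h at 4 C; z-score combines 667 nm fluorescence of each spot with its signal to noise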
[19] = target: Torsin-1A-interacting protein 1 (Homo sapiens) (UniProt Q5JTV8); assay: compound microarray binding of lysate hLAP1 – cell lysate, small-molecule microarray, COS7 lysate, 635/667 nm fluorescence, primary screen (AID 1116); details: 635 nm fluorescence, higher = more signal
Torsin-1A-interacting protein 1 (Homo sapiens), sequence (Q5JTV8 whole entry, looked up): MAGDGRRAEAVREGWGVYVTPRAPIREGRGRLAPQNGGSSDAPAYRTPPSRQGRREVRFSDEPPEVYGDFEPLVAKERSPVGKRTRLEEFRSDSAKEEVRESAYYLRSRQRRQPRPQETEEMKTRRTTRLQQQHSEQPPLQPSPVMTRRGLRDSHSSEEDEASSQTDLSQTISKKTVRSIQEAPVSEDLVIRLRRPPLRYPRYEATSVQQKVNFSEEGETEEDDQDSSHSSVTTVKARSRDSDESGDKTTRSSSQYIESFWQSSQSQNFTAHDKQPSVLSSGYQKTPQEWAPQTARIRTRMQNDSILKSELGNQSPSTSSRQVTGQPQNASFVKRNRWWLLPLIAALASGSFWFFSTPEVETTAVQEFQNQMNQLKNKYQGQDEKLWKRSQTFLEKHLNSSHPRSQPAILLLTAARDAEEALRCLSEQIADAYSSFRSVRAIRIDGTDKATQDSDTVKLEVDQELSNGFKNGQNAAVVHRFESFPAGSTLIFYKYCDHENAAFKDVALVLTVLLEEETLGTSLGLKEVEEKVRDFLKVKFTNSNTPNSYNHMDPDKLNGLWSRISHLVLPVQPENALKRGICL

[20] = target: Alpha-bungarotoxin (Bungarus multicinctus) (UniProt P60615); assay: compounds binding labelled alpha-BTX control protein – biochemical, small-molecule microarray, Alexa647 label, 635/667 nm fluorescence, artefact control for SMM control protein annotation, profiling panel (AID 1117); details: alpha-BTX-A647 binding fluorescence, higher = more signal
Alpha-bungarotoxin (Bungarus multicinctus), sequence (P60615 whole entry, looked up): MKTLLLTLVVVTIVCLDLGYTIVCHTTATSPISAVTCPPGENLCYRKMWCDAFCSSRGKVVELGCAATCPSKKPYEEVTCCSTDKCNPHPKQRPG

## C=C(CCCC)C(=O)CC[C@@H](OC(=O)c1ccccc1-c1ccccc1C(=O)O)c1ccc(OCCO)cc1
[1]
  composite z-score: 1.19
[2]
  composite z-score: -0.0379
[3]
  composite z-score: 0.0075
[4]
  z-score: 0.962 (inactive)
[5]
  composite z-score: 0.969
[6]
  composite z-score: 0.585
[7]
  composite z-score: -0.181
[8]
  composite z-score: 0.668
[9]
  composite z-score: 0.55
[10]
  composite z-score: 1.42
[11]
  composite z-score: -0.65
[12]
  z-score: -2.71
[13]
  composite z-score: 0.744
[14]
  composite z-score: -0.487
[15]
  composite z-score: -0.559
[16]
  composite z-score: -0.096
[17]
  composite z-score: 0.0278
[18]
  composite z-score: 0.094
[19]
  composite z-score: 0.881
[20]
  composite z-score: 1.05

## COC(=O)C(CC#Cc1ccc2c(c1)[C@]1(C(=O)N2)[C@H](c2ccc(OCCO)cc2)N2[C@H](c3ccccc3)[C@H](c3ccccc3)OC(=O)[C@H]2[C@@H]1C(=O)Nc1nc2ccccc2s1)C(=O)OC
[1]
  composite z-score: 0.842
[2]
  composite z-score: -0.348
[3]
  composite z-score: 0.0051
[4]
  z-score: -0.0218 (inactive)
[5]
  composite z-score: 1.03
[6]
  composite z-score: 1.28
[7]
  composite z-score: 0.313
[8]
  composite z-score: 1.09
[9]
  composite z-score: 0.42
[10]
  composite z-score: 0.0864
[11]
  composite z-score: 1.4
[12]
  z-score: -1.65
[13]
  composite z-score: 0.582
[14]
  composite z-score: 1.55
[15]
  composite z-score: 0.489
[16]
  composite z-score: -0.0195
[17]
  composite z-score: -0.0119
[18]
  composite z-score: -0.267
[19]
  composite z-score: 1.03
[20]
  composite z-score: 1.11

## NCCCCCCNC(=O)[C@@H]1C[C@@H]2C(=O)NCC(=O)N2[C@@H]1c1ccc(O)cc1
[1]
  composite z-score: 1.45
[2]
  composite z-score: -0.0828
[3]
  composite z-score: -0.0743
[4]
  z-score: -0.481 (inactive)
[5]
  composite z-score: 1.05
[6]
  composite z-score: 1.3
[7]
  composite z-score: 0.574
[8]
  composite z-score: 1.3
[9]
  composite z-score: 1.6
[10]
  composite z-score: 0.802
[11]
  composite z-score: 1.29
[12]
  z-score: 0.279
[13]
  composite z-score: 1.14
[14]
  composite z-score: 0.584
[15]
  composite z-score: -0.0301
[16]
  composite z-score: -0.142
[17]
  composite z-score: 0.0469
[18]
  composite z-score: -0.566
[19]
  composite z-score: 0.715
[20]
  composite z-score: 1.41

## CC(C)[Si](C#Cc1ccc(Oc2ccccc2)cc1)(O[Si](C#Cc1ccc(Oc2ccccc2)cc1)(C(C)C)C(C)C)C(C)C
[1]
  composite z-score: 1.11
[2]
  composite z-score: 0.112
[3]
  composite z-score: -0.504
[4]
  z-score: -0.226 (inactive)
[5]
  composite z-score: 1.37
[6]
  composite z-score: 0.478
[7]
  composite z-score: 0.0408
[8]
  composite z-score: 0.394
[9]
  composite z-score: 0.687
[10]
  composite z-score: -0.294
[11]
  composite z-score: 0.328
[12]
  z-score: 0.651
[13]
  composite z-score: 0.567
[14]
  composite z-score: -0.185
[15]
  composite z-score: 0.307
[16]
  composite z-score: 0.0561
[17]
  composite z-score: -0.0337
[18]
  composite z-score: -0.12
[19]
  composite z-score: 0.0811
[20]
  composite z-score: 0.262

## CC(=O)NCCCC[C@@H]1NC(=O)[C@@H]2C[C@H](C(=O)NCCCCCNC(=O)CS)[C@H](c3cccc(OCCO)c3)N2C1=O
[1]
  composite z-score: 1.16
[2]
  composite z-score: -0.394
[3]
  composite z-score: -0.155
[4]
  z-score: -2.01 (inactive)
[5]
  composite z-score: 0.0349
[6]
  composite z-score: -0.0868
[7]
  composite z-score: 0.724
[8]
  composite z-score: 1.07
[9]
  composite z-score: 1.11
[10]
  composite z-score: 0.337
[11]
  composite z-score: -0.0596
[12]
  z-score: -0.652
[13]
  composite z-score: 0.837
[14]
  composite z-score: -0.646
[15]
  composite z-score: -0.754
[16]
  composite z-score: -0.214
[17]
  composite z-score: -0.0533
[18]
  composite z-score: -0.0533
[19]
  composite z-score: -0.443
[20]
  composite z-score: -0.0629

## O=C1O[C@H](c2ccccc2)[C@H](c2ccccc2)N2[C@H]1[C@@H](C(=O)N1CCCCCCC1)[C@]1(C(=O)Nc3ccc(C#CC4=CCCCC4)cc31)[C@H]2c1ccc(OCCO)cc1
[1]
  composite z-score: 1.87
[2]
  composite z-score: 2.63
[3]
  composite z-score: 1.36
[4]
  z-score: -1.68 (inactive)
[5]
  composite z-score: 1.46
[6]
  composite z-score: 1.36
[7]
  composite z-score: 1.68
[8]
  composite z-score: 1.66
[9]
  composite z-score: 2.4
[10]
  composite z-score: 1.88
[11]
  composite z-score: 1.54
[12]
  z-score: -2.06
[13]
  composite z-score: 1.63
[14]
  composite z-score: 2.6
[15]
  composite z-score: 1.28
[16]
  composite z-score: 1.32
[17]
  composite z-score: 3.1
[18]
  composite z-score: 2.93
[19]
  composite z-score: 3.47
[20]
  composite z-score: 3.42

From PubChem BioAssay
